Only some compounds are listed: those with a hit (about 8% of all), similar ones and a draw of the others.
PostGolgi ctrl – growth inhibition of yeast control strain, primary screen, counter-screen for post-Golgi transport modulator project; efflux-deficient yeast background strain, growth absorbance A615, 16 h; inhibition, % at 10 µM; 98,000 tested, 5% active
PTK2B oligo ant – antagonists of Pyk2 self-association, primary screen, Q293 cells, FERM NanoBiT luminescence, HTS; active compounds read low; z-score (the deposit names both 25 µM and 10 µM); 99,000 tested, 0.83% active;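 active means Z-score of -3 or lower, scaled per plate to the spread of control and sample wells; inactive means z-score above -3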;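 further: negative z-score means lost luminescence so less FERM oligomerization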
Cav3 T inh – Cav3.2 calcium influx blockers – cell-based, Fluo-4 calcium fluorescence, FDSS, MLSMR library, primary screen; Voltage-dependent T-type calcium channel subunit alpha-1H (Homo sapiens), O95180; Cav3.2-expressing cells; active compounds read low; B-score at 10 µM; 100,000 tested, 4% active;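 active means single-dose well whose peak fluorescence ratio is a statistical outlier from its plate by either plate-standardised score or position-corrected B-score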
PostGolgi yeast – phenotypic screen on post-Golgi transport, primary screen; post-Golgi transport phenotypic cell assay; inhibition, % at 10 µM; 98,000 tested, 0.9% active; AID 739, 2007;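 further: yeast cells grown in 1536-well plates; yeast grown about 18 h at 30C before absorbance read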
Large screens that a line does not name were inactive. Unless noted, no stated cut-off is given here; in the data, active means inhibition above about 30%; inactive means the rest.

Cc1ccc(CNC(=O)C2CC3Cn4c(nc5cc6ccccc6cc54)C3N2C)o1 (stereo not given)	none (no result: PostGolgi ctrl, PTK2B oligo ant, PostGolgi yeast)
Cc1nnc(SCC(N)=O)n1CCc1ccccc1	none (no result: PostGolgi ctrl, PostGolgi yeast)
O=C(CN1CCN(S(=O)(=O)c2cc(Cl)ccc2Cl)CC1)Nc1ccc2c(c1)OCCO2	none (no result: Cav3 T inh)
CCCCN(CCCC)S(=O)(=O)c1ccc(N2CCCC2=O)c([N+](=O)[O-])c1	none (no result: PostGolgi ctrl, PostGolgi yeast)
O=C(O)CCSc1nc(C(F)(F)F)cc(=O)n1-c1ccccc1	PostGolgi ctrl 30
COc1ccccc1NC(=O)N1c2ccc(F)cc2CCC1C (stereo not given)	Cav3 T inh -5.1
COc1ccccc1N1CCN(C(=O)C2c3ccccc3Oc3ccccc32)CC1	PostGolgi ctrl 42, Cav3 T inh -5.8
O=C(Cn1cnc2ccccc2c1=O)c1ccccc1	none (no result: PostGolgi ctrl, PostGolgi yeast)
Cn1c(CN2CCN(c3ccc(Cl)cc3)CC2)nc2ccccc21	none
CCOC(=O)CSc1nc2c(sc(=S)n2Cc2ccco2)c(=O)n1-c1ccccc1	Cav3 T inh -3.87
O=[N+]([O-])c1nn(-c2ccc3c(c2)OCCO3)n(O)c1=Nc1ccc(Cl)cc1	PostGolgi ctrl 57, PTK2B oligo ant -3.4, PostGolgi yeast 40
COc1ccc2nc(SCC(=O)Nc3ccccc3C)[nH]c2c1	none
CCc1ccc(-c2cc(C(=O)N3N=C(C(F)F)CC3(O)C(F)F)c3ccccc3n2)cc1 (stereo not given)	PostGolgi ctrl 37
CCOc1cc(S(=O)(=O)n2cc(-c3ccc(F)cc3)c(N)n2)cc(OCC)c1OCC	Cav3 T inh -5.5
Cc1cc(C)c(-n2c(C)cc(/C=C3/NC(=O)NC3=O)c2C)c(C)c1	PostGolgi ctrl 64, Cav3 T inh -6.1 (no result: PTK2B oligo ant)
Cn1c(=O)c2ncn(CC(=O)Nc3ccc(N4CCOCC4)cc3)c2n(C)c1=O	none
c1ccc2c(c1)CC1(CCCCC1)n1nnnc1-2	none (no result: PostGolgi ctrl, PostGolgi yeast)
CCOc1c2ccc(C(=O)NCc3ccc(OC)cc3)cc2nn1CCOC	none (no result: PTK2B oligo ant)
CC1=NN(Cc2ccccc2)C(=O)C1C(c1ccccc1)C(C#N)C#N (stereo not given)	PTK2B oligo ant -3.6
O=C(Nc1ccc(-c2cn3ccsc3n2)cc1)c1ccc(F)c(S(=O)(=O)N2CCOCC2)c1	PTK2B oligo ant -3.68
C=CCn1c(COc2ccc3c(c2)CCCC3)nnc1SCC(=O)Nc1cccc(SC)c1	Cav3 T inh -4.4
O=C(Nc1ccccc1)N1CC=C(c2ccccc2)CC1	none (no result: PTK2B oligo ant)
CSc1nc(N2CCOCC2)c2c3c(sc2n1)CCC3	none
Cc1cc2ncn(-c3ncnc4sc5c(c34)CCC(C)C5)c2cc1C (stereo not given)	PostGolgi ctrl 70 (no result: Cav3 T inh)
Cc1cccc(NC(=O)Nc2cccc(C#N)c2)n1	Cav3 T inh -4.2 (no result: PTK2B oligo ant)
CC(C)CCN1C(=O)c2ccc(C(=O)NCc3ccco3)cc2C1=O	none (no result: Cav3 T inh)
COc1ccc(CN(C(=O)c2ccco2)c2ccccc2)cc1	none (no result: PostGolgi ctrl, PostGolgi yeast)
COc1ccc(-c2cc(CCCC(=O)NCc3ccccn3)no2)cc1	none (no result: PTK2B oligo ant)
N#Cc1c(NC(=O)CSc2ncccn2)oc(-c2ccccc2)c1-c1ccccc1	none (no result: PostGolgi ctrl, Cav3 T inh, PostGolgi yeast)
Cc1cccc(NC(=O)C2CCCN2C(=O)OCC(C)C)c1C (stereo not given)	PostGolgi ctrl 35
COc1ccc(C2=CC(c3ccc(Cl)cc3)n3cnnc3N2)cc1OC (stereo not given)	none
Cc1cc(OCC(F)(F)C(F)(F)C(F)(F)C(F)(F)C(F)(F)C(F)F)nc(N)n1	PostGolgi yeast 37.0
COc1cccc(-c2nnc(NC(=O)c3ccc(S(=O)(=O)N4CCOCC4)cc3)o2)c1	none
COCCn1nnnc1C(c1cccs1)N1CCN(c2cccc(C(F)(F)F)c2)CC1 (stereo not given)	Cav3 T inh -5.4
COc1ccc(OC)c(C(=O)NC(CC(N)=O)c2ccc(NCCN3CCOCC3)c([N+](=O)[O-])c2)c1 (stereo not given)	none (no result: PostGolgi ctrl, PTK2B oligo ant, PostGolgi yeast)
CCOC(=O)c1ccc(N=c2sc(C(=O)OC)cc(=O)n2Cc2ccco2)cc1	PostGolgi ctrl 56.8 (no result: PTK2B oligo ant)
NC(=S)Nc1cccc2cccnc12	PostGolgi ctrl 35
Cc1cccc(OCCn2c(NC(=O)c3ccco3)nc3ccccc32)c1	PostGolgi ctrl 50.8
CCc1ccccc1N1C(=O)c2cccc3c(N4CCOCC4)c([N+](=O)[O-])cc(c23)C1=O	PTK2B oligo ant -3
COc1ccc(CNC(=O)NS(=O)(=O)c2ccc(C)cc2)cc1	none (no result: PostGolgi ctrl, PTK2B oligo ant, PostGolgi yeast)
Cc1nc(SC2CC(=O)N(c3cc(Cl)cc(Cl)c3)C2=O)nc2c1CCCC2 (stereo not given)	PostGolgi ctrl 59.5
CCCNC(=S)N1CCC(c2nc3cc(C)c(C)cc3[nH]2)CC1	none
COc1c(N2CCN(C(=S)Nc3ccc(F)cc3)C(C)C2)c(F)cc2c(=O)c(C(=O)O)cn(C3CC3)c12 (stereo not given)	Cav3 T inh 3.6
c1ccc(-c2ccc(-c3nc(-c4ccncc4)no3)cc2)cc1	none
OC12CCCCC1C(c1ccc3c(c1)OCO3)N(Cc1ccc(F)cc1)CC2 (stereo not given)	Cav3 T inh -5.9
CCOC(=O)Cc1csc(NC(=O)CCS(=O)(=O)Cc2ccccc2)n1	none
CCCN=C(C)c1c(-c2ccccc2)[nH]n(-c2nc3ccccc3s2)c1=O	PostGolgi ctrl 31.9
CCOC(=O)C1=C(C)Nc2ncnn2C1c1cc(OC)ccc1OC (stereo not given)	none
COC1CCCCC1Nc1cccc(SC)c1 (stereo not given)	PostGolgi ctrl 34.8
O=C(CS(=O)(=O)Cc1ccccc1)N1CCN(c2cccc(C(F)(F)F)c2)CC1	Cav3 T inh -4.32
CC(c1ccccc1)N1C(=O)c2ccc(C(=O)NCc3ccco3)cc2C1=O (stereo not given)	Cav3 T inh -3.9
O=C(NCc1cccnc1)c1ccccn1	none
COc1ccc(C2CC(c3ccc(Cl)cc3)Nc3nc(NC(=O)c4ccco4)nn32)cc1 (stereo not given)	Cav3 T inh -3.9 (no result: PostGolgi ctrl, PostGolgi yeast)
CN(C)S(=O)(=O)c1cccc(C(=O)NCc2ccco2)c1	none
c1ccc(C(c2nnnn2Cc2ccco2)N2CCN(c3nc4ccccc4s3)CC2)cc1 (stereo not given)	Cav3 T inh -3.4 (no result: PostGolgi ctrl, PostGolgi yeast)
Cc1nc2c(-c3ccccc3)c(C)nn2c(C)c1CCC(=O)NC(C)CCc1ccco1 (stereo not given)	Cav3 T inh -5.7 (no result: PTK2B oligo ant)
COc1ccc(C2CC(c3ccc(Cl)c(Cl)c3)Nc3nc(N)nn32)cc1 (stereo not given)	PostGolgi ctrl 36.3 (no result: PTK2B oligo ant)
Cc1ccc(CSc2nc3c(c(=O)[nH]2)CCC3)cc1	none
Clc1ccc2ncc(-c3nnnn3-c3ccccc3)c(-c3ccccc3)c2c1	PostGolgi ctrl 36
CC(C)(C)OC(=O)N1CCC2(CC1)Oc1ccc(Cl)cc1C(=O)C21CC(c2ccc(Cl)cc2)=NO1 (stereo not given)	none (no result: PostGolgi ctrl, PTK2B oligo ant, PostGolgi yeast)
FC(F)(F)c1ccc(-n2ccnc2)nc1	none
Cn1c(OCc2ccc3c(c2)OCO3)nc2c1c(=O)n(Cc1cccc(Cl)c1)c(=O)n2C	none (no result: PostGolgi ctrl, PostGolgi yeast)
FC(F)(F)c1ccc(N2CCN(c3cc(-c4ccccc4)nc4ncnn34)CC2)nc1	PostGolgi ctrl 57
O=C(Nc1nnc(SCc2ccc(F)cc2)s1)C1Cc2ccccc2CN1C(=O)c1ccco1 (stereo not given)	Cav3 T inh -5.65
COc1ccc(Cl)cc1-c1n[nH]c(=S)n1C1CCCCC1	Cav3 T inh -5
O=C(c1cc2sccc2n1Cc1ccccc1)N1CCN(c2nc3ccccc3s2)CC1	PostGolgi ctrl 41, Cav3 T inh -7.1
COc1ccccc1-c1nnc2sc(-c3cnccn3)nn12	none
Brc1ccccc1OCCOCCOc1cccc2cccnc12	Cav3 T inh -4.7
CCOc1ccc(OCC)c(NC(=O)C2CCN(S(=O)(=O)c3cccc4nonc34)CC2)c1	none (no result: Cav3 T inh)
CC(C)Cc1cc(C(=O)N2N=C(C(F)F)CC2(O)C(F)F)c2ccccc2n1 (stereo not given)	Cav3 T inh -7 (no result: PostGolgi ctrl, PostGolgi yeast)
O=C(c1ccc(F)cc1)c1ccc(N2CCCC2)cc1	PostGolgi ctrl 42
Cc1ccc(/C=N/N2CCN(Cc3ccc(Cl)cc3)CC2)o1	none
S=C(NCc1ccccc1)NCc1ccccc1	none
Cc1ccccc1CN(c1ccc(C(=O)Nc2ccccc2C(=O)N2CCCC2)cc1)S(C)(=O)=O	none (no result: Cav3 T inh)
CCOc1cc(-c2cc(-c3ccccc3)nc(N)c2C#N)ccc1O	PTK2B oligo ant -3.4

From PubChem
